Only some compounds are listed: those with a hit (about 4.5% of all), similar ones and a draw of the others.
Mdm2 MdmX PPI: inhibitors of human Mdm2-MdmX association, primary screen, cell-based, luminescence, split luciferase, SaOS-2, uHTS; AID 485346, 2010; 3% of 330,000 active; SaOS-2 split-luciferase Mdm2/MdmX complementation; inhibition, % at 8 µM;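 active means inhibition of at least 50% at 8 µM in the primary screen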
Target sequence (O15151 whole entry, looked up): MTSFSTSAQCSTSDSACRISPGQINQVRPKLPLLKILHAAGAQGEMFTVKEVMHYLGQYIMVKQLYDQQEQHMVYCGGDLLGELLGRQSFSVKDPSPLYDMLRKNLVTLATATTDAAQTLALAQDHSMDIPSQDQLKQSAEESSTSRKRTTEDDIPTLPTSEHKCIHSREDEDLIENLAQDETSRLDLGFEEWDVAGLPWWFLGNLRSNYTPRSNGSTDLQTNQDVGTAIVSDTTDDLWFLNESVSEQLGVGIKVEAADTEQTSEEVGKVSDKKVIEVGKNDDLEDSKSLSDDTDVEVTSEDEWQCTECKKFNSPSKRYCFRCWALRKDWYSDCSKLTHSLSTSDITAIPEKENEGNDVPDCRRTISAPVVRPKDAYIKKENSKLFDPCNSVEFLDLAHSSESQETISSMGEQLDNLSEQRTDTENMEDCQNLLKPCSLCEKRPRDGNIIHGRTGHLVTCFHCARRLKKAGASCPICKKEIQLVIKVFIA
Target sequence (Q00987 whole entry, looked up): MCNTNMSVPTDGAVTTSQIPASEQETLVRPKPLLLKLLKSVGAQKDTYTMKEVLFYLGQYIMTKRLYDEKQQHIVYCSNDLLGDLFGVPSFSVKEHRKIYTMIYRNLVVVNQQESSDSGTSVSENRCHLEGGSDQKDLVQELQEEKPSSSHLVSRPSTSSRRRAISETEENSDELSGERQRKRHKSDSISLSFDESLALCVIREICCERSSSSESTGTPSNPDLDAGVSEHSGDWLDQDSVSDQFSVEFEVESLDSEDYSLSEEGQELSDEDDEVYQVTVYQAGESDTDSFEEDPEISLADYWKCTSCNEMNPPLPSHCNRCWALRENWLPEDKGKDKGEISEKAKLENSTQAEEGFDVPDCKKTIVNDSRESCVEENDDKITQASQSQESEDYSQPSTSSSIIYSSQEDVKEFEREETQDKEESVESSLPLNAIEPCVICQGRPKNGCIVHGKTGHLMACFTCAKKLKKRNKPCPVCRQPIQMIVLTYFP
Gli-Sufu antag: Gli-Sufu pathway antagonists, primary screen, luciferase luminescence, Sufu-KO-LIGHT cells, uHTS; inhibition, % at 5 µM; 0.74% of 340,000 active; Sufu-KO-LIGHT fibroblasts, Gli luciferase reporter luminescence; AID 588413, 2011;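 active means inhibition above about 55%, limit read from the data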;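 further: 0% = DMSO-treated cells and 100% = wells with medium but no cells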
CSC inhib: cancer stem cell viability inhibitors, primary screen, luminescence | inhibition, % at 7.5 µM | cancer stem cell-like cells viability | 1.1% of 300,000 active; in the data active means inhibition above about 75%; tested in HMLE shEcad cells
Beta apoptosis: inhibitors of cytokine-induced beta cell apoptosis, primary screen, luminescence; 0.8% of 300,000 active; protection from apoptosis, % (no concentration beside the values); INS-1E cytokine-induced death, ATP luminescence, 48 h; percent of positive-control rescue, neutral wells zero; AID 435005, 2010;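 active means Every replicate reaches about 75%, or at least half do and their mean reaches it too, limit read from the data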;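 further: 0% = cytokine-treated negative control wells and 100% = positive control rescue; higher means more ATP so stronger rescue from cytokine killing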
Jurkat NFkB inh: inhibitors of induced NF-kB luciferase reporter, primary screen, TCR NF-kB activation inhibitor project, cell-based, luminescence, uHTS; inhibition, % at 4 µM; AID 435003, 2010; 0.53% of 330,000 active; Jurkat, PMA/ionomycin-induced NF-kB luciferase reporter; in the data active means inhibition above about 50%
697 NFkB inh: inhibitors of PMA/ionomycin-induced NF-kB reporter, 697 cells, primary screen, B-cell NF-kB inhibitor project, cell-based, luminescence, uHTS; 697 B-cell NF-kB luciferase reporter, 16 h; inhibition, % at 4 µM; 0.33% of 330,000 active; AID 435022, 2010; in the data active means inhibition above about 35%
Mdm2 MdmX conf: Mdm2-MdmX complex disruptors, retested hits, confirmation, luminescence, single concentration | 55% of 10,000 active | shares compounds with Mdm2 MdmX PPI | AID 489028, 2010 | inhibition, % at 8 µM | Mdm2-MdmX binding, luminescent assay; in the data active means inhibition above about 40%
Full FLuc ctr: full-length luciferase signal inhibition, confirmation, counter-screen for Mdm2/MdmX interaction inhibitor project, cell-based, single concentration, SaOS-2; shares compounds with Mdm2 MdmX PPI; SaOS-2 full-length luciferase counterscreen, luminescence; inhibition, % at 8 µM; 77% of 6,200 active; AID 504607, 2011;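 active means mean inhibition at 8 µM reaching about 37%, which flags the compound as non-specific, limit read from the data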;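 further: p53-null SaOS-2 cells with luciferase driven by a doxycycline-inducible promoter; compound on cells about two nights before reading with doxycycline added after day one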
Starred values were filed as active, the others as inactive; u = inconclusive; x = not tested or not shown.

SMILES | Mdm2 MdmX PPI | Gli-Sufu antag | CSC inhib | Beta apoptosis | Jurkat NFkB inh | 697 NFkB inh | Mdm2 MdmX conf | others
Cc1ccccc1C(=O)N1CCC(C(=O)N(CC(C)C)c2c(N)n(Cc3ccccc3)c(=O)[nH]c2=O)CC1 | 0.9 | -2.6 | -13.5 | -4.6 | 0.0 | -3.5 | x
FC(F)Sc1ccc(NC(=S)NCC2CCCCC2)cc1 | 65.2* | -12.9 | 48.2 | 10.9 | -18.0 | -18.7 | -4.3
COc1ccc(C2NCCc3c2[nH]c2ccccc32)cc1COc1ccc(F)cc1 (stereo not given) | 68.7* | 10.5 | u | 104.4* | -4.3 | 22.2 | 36.9
CCn1c(SCC(=O)N/N=C(/C)c2ccncc2)nc2ccccc21 | -10.3 | 4.8 | -10.9 | -5.7 | 5.7 | 28.2 | x
O=C(Cn1nc(CNc2ccc(Br)cc2)[n+]2c1CCCCC2)c1ccc([N+](=O)[O-])cc1 | 34.6 | 1.7 | 10.4 | -1.9 | 9.4 | 8.6 | x
COc1ccc(/C=C2\SC(=S)N(CCC(=O)N3CCCCC3)C2=O)cc1 | 63.7* | 11.7 | 2.9 | -16.3 | -1.5 | 15.5 | 46.2* | Full FLuc ctr=90.1*
CC1CCc2nc3sc4c(c3c(N)c2C1)CCCC4 (stereo not given) | -79.1 | -43.6 | 14.6 | 2.1 | -77.9 | -97.7 | x
COc1ccc(CCc2nnc(N)s2)cc1OC | 2.3 | 1.4 | 8.9 | 4.9 | -6.5 | 5.1 | x
CN(Cc1ccc(F)cc1)S(=O)(=O)c1nnc(NC(=O)c2ccccc2)s1 | 10.0 | -15.1 | 51.2 | 22.4 | 10.4 | -12.2 | x
COc1ccccc1C(=O)NC(=O)COC(=O)c1cnc(C)cn1 | -2.8 | -12.1 | -5.5 | -6.0 | 14.7 | 10.2 | x
O=C1CC(c2ccccc2)=C(c2ccccc2)C1c1ccccc1 (stereo not given) | x | 9.8 | x | x | x | x | x
O=C(NCCCN1CCOCC1)c1ccc(-n2nc(C(F)(F)F)cc2-c2cccs2)cc1 | 76.6* | 11.8 | 6.5 | 6.0 | -5.5 | -32.2 | 25.4
Cc1cc(C(=O)Cn2ncc(Cl)c(Cl)c2=O)c(C)n1CC(F)(F)F | 98.3* | -1.5 | x | x | 8.5 | -39.5 | 67.5* | Full FLuc ctr=1.8
CCOC(=O)C1CCN(C(=O)C2CC(=O)N(c3ccc4c(c3)OCCO4)C2)CC1 (stereo not given) | 15.0 | 0.6 | -8.2 | -4.1 | 22.4 | -0.2 | x
Cc1cc2oc(=O)c(CC(=O)NCCCN(C)C)c(C)c2c2occ(C(C)(C)C)c12 | 94.0* | 29.7 | 90.9* | 7.9 | -3.4 | -42.8 | 76.3* | Full FLuc ctr=41.1*
Cn1nc(C(F)(F)F)c(/C=N/OC(=O)c2ccccc2)c1Sc1ccc(Cl)cc1 | 51.0* | -15.4 | -6.6 | 7.2 | 0.3 | 2.0 | 6.5
COc1ccc(CCC(=O)Nc2ccc(S(=O)(=O)N3CCCC3)cc2)cc1OC | 15.8 | 2.5 | -6.8 | -5.6 | 2.6 | 18.2 | x
CCOC(=O)c1ccc2c(c1)NCc1cccc(OC)c1O2 | -92.6 | -41.4 | 3.4 | x | -48.0 | -59.2 | x
Cc1c(/C=N/Nc2nc3ccccc3[nH]2)c2ccccc2n1C | 92.7* | -0.5 | 35.5 | 117.0* | -15.2 | -70.6 | 48.0* | Full FLuc ctr=71.1*
CC1CN=C(NC(=O)c2cccc([N+](=O)[O-])c2)S1 (stereo not given) | -63.0 | -84.4 | -16.1 | 1.4 | -125.5 | -153.9 | x
COc1ccc2cc3c(N)nn(C(=O)c4ccccc4Cl)c3nc2c1 | 92.6* | -22.5 | 16.8 | -30.2 | 34.3 | 16.8 | 93.3* | Full FLuc ctr=50.6*
O=C(O)c1ccc2c(c1)C(=O)N(c1cc([N+](=O)[O-])ccn1)C2=O | 18.0 | -7.1 | x | x | -5.9 | 6.1 | x
Cc1cc(N2CCN(Cc3nc(-c4ccc(Cl)cc4)oc3C)CC2)cc(C)n1 | 63.9* | 14.7 | 37.5 | 23.2 | -2.5 | -43.5 | 39.1 | Full FLuc ctr=68.2*
Cc1cccc(Cn2ncc(Cl)c(Cl)c2=O)c1 | 100.2* | -6.5 | -11.5 | -14.1 | 4.2 | 4.0 | 84.0* | Full FLuc ctr=51.1*
CC(=O)Nc1ccc(NC(=O)COC(=O)c2c3c(nc4ccccc24)CCN(Cc2ccccc2)C3)cc1 | 50.9* | 7.4 | 4.7 | -0.3 | 16.4 | 1.0 | 56.2* | Full FLuc ctr=84.0*
SMILES | Mdm2 MdmX PPI | Gli-Sufu antag | CSC inhib | Beta apoptosis | Jurkat NFkB inh | 697 NFkB inh | Mdm2 MdmX conf | others
COc1ccc(C)cc1Nc1c2c(nc3ccccc13)CCC2 | 59.2* | 46.3 | 64.2 | 20.9 | 34.3 | -45.0 | 59.0* | Full FLuc ctr=87.2*
COc1cc2c(cc1OC)CN(C(=O)/C=C/c1cccs1)CC2 | 65.5* | -5.7 | 57.4 | 2.7 | 49.2 | -68.1 | 62.2* | Full FLuc ctr=59.1*
CN(CC(=O)Nc1ccc(F)cc1)CC(=O)N1CCCC1 | -10.3 | -1.2 | 11.3 | -6.5 | -0.7 | 3.3 | x
Cc1cc(C(=O)N/N=C/c2c(C)[nH]n(-c3ccccc3)c2=O)n[nH]1 | 12.3 | 5.2 | x | -2.0 | -6.6 | 2.1 | x
FC(F)(F)c1cccc(NC(=S)NNC(=S)Nc2ccc(Cl)cc2)c1 | 79.8* | x | 132.2* | 42.3 | 1.7 | 18.0 | 25.9
NS(=O)(=O)c1ccc(CCNC(=O)COC(=O)Cc2c(F)cccc2Cl)cc1 | 4.9 | 1.7 | -4.2 | x | -1.3 | -6.6 | x
O=C(/C=C/c1ccccc1[N+](=O)[O-])Nc1cc(S(=O)(=O)N2CCOCC2)ccc1N1CCOCC1 | x | 4.1 | x | x | x | x | x
C=CCNc1nc(-c2c(C)nc3ncccn23)cs1 | 9.2 | 1.5 | -32.5 | -8.9 | -14.3 | -6.2 | x
COc1ccc(S(=O)(=O)Nc2ccccc2C(=O)N2CCOCC2)cc1Cl | 24.3 | 29.1 | x | x | 4.1 | -4.2 | x
COC(=O)c1ccc(C(=O)Nc2cc(Cl)ccc2Cl)cc1NC(=O)c1ccc(N(C)C)cc1 | 70.0* | -0.7 | 0.8 | -15.4 | -15.4 | 19.1 | 6.6
CCCn1c2ccccc2c2nnc(SC(CC)C(=O)Nc3sc4c(c3C#N)CCCC4)nc21 (stereo not given) | 53.9* | 2.9 | 12.4 | 17.5 | -8.3 | -28.7 | 23.1
OCc1cn(-c2ccccc2)nc1-c1ccc(-c2nn(-c3ccccc3)cc2CO)cc1 | 28.8 | 0.1 | x | 7.9 | 4.9 | 10.3 | x

High-throughput results: PubChem BioAssay, several laboratories
